# Assay results reported in PubChem BioAssay (EPA / NIEHS).
# Results filed as inconclusive are left out. Activity calls are given as the source filed them. How the source made its calls: active means hit-call score of the fitted dose curve at least 0.9, where 1 is the maximum; inconclusive means response in the unintended direction; inactive means score below 0.9.
# Experiments:
# [1] = target: Cellular tumor antigen p53 (Homo sapiens) (UniProt P04637); assay: TOX21_p53_BLA_p2_ratio: Tox21 HCT-116 p53 Agonism Beta-lactamase Assay, Ratio, Phase 2 (AID 2283592)
# Summary of the method: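 HCT-116 cells with p53-responsive beta-lactamase reporter, 4000 cells/well, preincubated 5 h, then compound in DMSO (217-fold dilution) for 16 h at 37C. CCF4-AM substrate 2 h at room temperature; 460/530 nm emission ratio fitted upward versus DMSO.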
# [2] = TOX21_p53_BLA_p3_viability: Viability Assessment in the Tox21 HCT-116 p53 Agonism Beta-lactamase Assay, Phase 3 (AID 2283593);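 further: cells exposed to compound for 16 h before reading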
# Summary of the method: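 HCT-116 cells (4000/well) rested 5 h at 37C, then got DMSO compounds by pin tool (217-fold dilution) for 16 h at 37C, 5% CO2. After the bla read, CellTiter-Glo was added and luminescence read at 30 min, room temperature.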
# [3] = target: Cellular tumor antigen p53 (Homo sapiens) (UniProt P04637); assay: TOX21_p53_BLA_p3_ratio: Tox21 HCT-116 p53 Agonism Beta-lactamase Assay, Ratio, Phase 3 (AID 2283596)
# Summary of the method: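 HCT116 p53-bla cells (4000/well) given compound in DMSO (217-fold dilution) after 5 h, incubated 16 h at 37C. CCF4-AM substrate 2 h at room temperature; 460/530 nm emission ratio, gain fitted against DMSO.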
# [4] = target: Cellular tumor antigen p53 (Homo sapiens) (UniProt P04637); assay: TOX21_p53_BLA_p5_ratio: Tox21 HCT-116 p53 Agonism Beta-lactamase Assay, Ratio, Phase 5 (AID 2283599)
# Summary of the method: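 HCT-116 cells carrying a p53-inducible beta-lactamase reporter were seeded at 4000 cells/well and dosed after 5 h with compound in DMSO (217-fold dilution). After 16 h at 37C, CCF4-AM substrate was added for 2 h, and the 460/530 nm emission ratio was scored as gain-of-signal versus DMSO.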
# [5] = TOX21_p53_BLA_p5_viability: Viability Assessment in the Tox21 HCT-116 p53 Agonism Beta-lactamase Assay, Phase 5 (AID 2283600)
# Summary of the method: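 HCT-116 p53 beta-lactamase reporter cells, 4000/well, were exposed to compound (pin transfer, 217-fold dilution) for 16 hours at 37C. Cellular ATP was read by CellTiter-Glo luminescence after 30 min at room temperature.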
# [6] = target: Cellular tumor antigen p53 (Homo sapiens) (UniProt P04637); assay: TOX21_p53_BLA_p4_ratio: Tox21 HCT-116 p53 Agonism Beta-lactamase Assay, Ratio, Phase 4 (AID 2283601)
# Summary of the method: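 HCT116 cells carrying an inducible beta-lactamase reporter were plated at 4000 cells/well, rested 5 h, then exposed to compounds in DMSO (217-fold dilution) for 16 h at 37C. CCF4-AM substrate was loaded 2 h at room temperature; 460/530 nm emission ratio scored gain-of-signal versus DMSO.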
# [7] = TOX21_p53_BLA_p4_viability: Viability Assessment in the Tox21 HCT-116 p53 Agonism Beta-lactamase Assay, Phase 4 (AID 2283597);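 further: hits lower the luminescence signal meaning cytotoxicity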
# Summary of the method: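 HCT-116 p53-bla cells, 4000/well, dosed after 5 h attachment and incubated 16 h at 37 °C, 5% CO2. Viability from CellTiter-Glo ATP luminescence after 30 min at room temperature, taken after the beta-lactamase read; loss of signal indicates cytotoxicity.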
# Cellular tumor antigen p53 (Homo sapiens), sequence (P04637 whole entry, looked up): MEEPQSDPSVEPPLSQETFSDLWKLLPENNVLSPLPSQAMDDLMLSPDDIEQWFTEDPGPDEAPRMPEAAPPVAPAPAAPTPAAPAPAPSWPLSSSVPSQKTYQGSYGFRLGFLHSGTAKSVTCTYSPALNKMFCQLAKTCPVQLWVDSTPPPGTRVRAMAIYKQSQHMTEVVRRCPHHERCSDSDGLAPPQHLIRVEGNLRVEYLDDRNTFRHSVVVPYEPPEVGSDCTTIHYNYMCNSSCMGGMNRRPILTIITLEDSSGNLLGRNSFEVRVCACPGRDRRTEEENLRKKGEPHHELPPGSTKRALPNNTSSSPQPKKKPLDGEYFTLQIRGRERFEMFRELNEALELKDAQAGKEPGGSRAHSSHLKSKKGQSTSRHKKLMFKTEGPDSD
SMILES,outcome [1],outcome [2],outcome [3],outcome [4],outcome [5],outcome [6],outcome [7],AC50 [2],AC50 [7],AC50 [5]
CC(=O)Oc1ccc(C)cc1,inactive,inactive,inactive,inactive,inactive,inactive,,,,
CCCCCCC1(C)CCC(=O)O1 (centres undefined),inactive,inactive,inactive,,,inactive,inactive,,,
NC(=O)OCC(COC(N)=O)c1ccccc1,inactive,inactive,inactive,inactive,inactive,inactive,,,,
CCCC(=O)OCc1ccccc1,inactive,inactive,inactive,,inactive,inactive,,,,
CN(C)c1ccc(N=Nc2ccccc2C(=O)O)cc1,inactive,,,inactive,,inactive,,75 µM (active),68 µM (active),75.8 µM (active)
CC(C)=CCC/C(C)=C\C#N,inactive,inactive,inactive,inactive,inactive,inactive,,,,
CC1=NC(C)OC1C (centres undefined),inactive,inactive,,inactive,inactive,inactive,,,,
